# From PMC4336329 (PLoS ONE, 2015)
# Screen size: about 310,000 compounds; about 14,000 (4.5%) showed an effect of 50% or more. Effects have a minus sign here. The sample holds strong results, similar compounds and a random draw of the others, so the mix is not that of the screen.
# Biological target: human ether-à-go-go-related gene (hERG) potassium channel (human, UniProt Q12809)
# Experiment: primary screen, population patch clamp on CHO cells stably expressing hERG; higher = less effect of the substance
# 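Also: peak tail current of the secondary pulse compared with the same well before compound.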
# Sequence of human ether-à-go-go-related gene (hERG) potassium channel (Q12809 whole entry, looked up): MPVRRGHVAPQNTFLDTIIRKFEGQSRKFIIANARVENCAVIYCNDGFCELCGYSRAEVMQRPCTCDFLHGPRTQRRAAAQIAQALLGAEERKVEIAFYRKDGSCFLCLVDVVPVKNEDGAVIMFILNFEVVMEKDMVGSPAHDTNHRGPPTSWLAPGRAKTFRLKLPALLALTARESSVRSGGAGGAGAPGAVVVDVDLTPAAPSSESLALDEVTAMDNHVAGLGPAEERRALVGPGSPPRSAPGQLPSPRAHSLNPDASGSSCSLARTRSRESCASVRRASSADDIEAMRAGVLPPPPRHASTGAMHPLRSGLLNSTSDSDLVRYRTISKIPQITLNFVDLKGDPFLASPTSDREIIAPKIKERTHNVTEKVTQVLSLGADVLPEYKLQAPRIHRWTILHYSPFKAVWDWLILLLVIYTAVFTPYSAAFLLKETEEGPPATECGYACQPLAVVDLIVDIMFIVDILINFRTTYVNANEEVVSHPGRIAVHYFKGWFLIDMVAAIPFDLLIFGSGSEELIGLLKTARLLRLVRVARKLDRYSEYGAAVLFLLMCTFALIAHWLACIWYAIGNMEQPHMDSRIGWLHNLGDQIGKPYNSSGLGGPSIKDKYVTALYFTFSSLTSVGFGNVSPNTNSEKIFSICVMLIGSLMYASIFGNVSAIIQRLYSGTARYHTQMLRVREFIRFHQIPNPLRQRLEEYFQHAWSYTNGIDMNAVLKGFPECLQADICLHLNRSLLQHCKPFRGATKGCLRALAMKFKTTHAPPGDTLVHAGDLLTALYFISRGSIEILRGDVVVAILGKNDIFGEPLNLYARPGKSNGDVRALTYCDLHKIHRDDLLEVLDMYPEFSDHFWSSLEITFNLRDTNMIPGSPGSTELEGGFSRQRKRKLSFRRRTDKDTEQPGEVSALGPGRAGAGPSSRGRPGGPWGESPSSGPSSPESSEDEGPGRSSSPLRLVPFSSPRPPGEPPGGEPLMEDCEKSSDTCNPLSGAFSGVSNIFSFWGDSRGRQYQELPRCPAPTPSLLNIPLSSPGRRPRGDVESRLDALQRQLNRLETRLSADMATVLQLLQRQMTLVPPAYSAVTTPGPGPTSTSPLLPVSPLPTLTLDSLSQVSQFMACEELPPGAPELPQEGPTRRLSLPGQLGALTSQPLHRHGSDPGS
row,Structure (SMILES),"hERG current change (%, negative = inhibition) at 10uM [%]"
1,Cn1cc(CN2CCN(c3ccccc3)CC2)c2ccccc21,-54
2,CCN(c1ccccc1)S(=O)(=O)c1ccc(OC)c(NC(=O)CCc2nc3ccccc3c(=O)[nH]2)c1,-51.2
3,Cc1[nH]c(C)c(S(=O)(=O)N2CCCCC2)c1C(=O)N1CCCCC1,4.27
4,N/C(Cc1ccc([N+](=O)[O-])cc1)=N\OC(=O)c1ccco1,-26.8
5,COc1cc2c(cc1O)[C@@H]1Cc3cc(O)c(OC)cc3[C@H](C2)N1C,11.3
6,C=CCn1c(SCC(=O)Nc2ccccc2)nc2scc(-c3cccs3)c2c1=O,8.69
7,Cc1ccc(-c2csc3nc4c5ccccc5c(NCCCN5CCOCC5)nn4c(=O)c23)cc1,2.7
8,COc1ccc(-c2cn[nH]c2-c2ccc(OCC(=O)NN)cc2O)cc1OC,18.3
9,O=C(CSc1nnc(CNC(=O)c2ccco2)o1)Nc1cccc(C(F)(F)F)c1,-48.3
10,O=[N+]([O-])c1cc(C(F)(F)F)cc([N+](=O)[O-])c1NCCN1CCNCC1,4.88
11,CCn1nc(C)c(CNC(=O)CC2C(=O)NCCN2CC(C)(C)C)c1C (centres unmarked),9.14
12,CCOc1ccc(-c2nnc3n2N=C(c2ccc(OC)cc2)CS3)cc1,0.919
13,Cc1cccc(N(Cc2ccccc2)C(=O)c2cc(S(=O)(=O)N3CCOCC3)ccc2Cl)c1,-13.3
14,O=C(NC1CCCC1)C(c1cccnc1)N(C(=O)c1csnn1)C1CCCC1 (centres unmarked),13
15,CCN(CC)CC(O)c1ccc(C2CCCC2)cc1.Cl (centres unmarked),-63
16,O=C(NCc1ccccc1)c1cccc(S(=O)(=O)N2CCCCC2)c1,-52.5
17,O=C(/C=C/c1ccccc1[N+](=O)[O-])NCCCn1ccnc1,2.43
18,COC(=O)C1CCN(Cc2ccc(C)cc2)CC1,-22.2
19,CC(C)Oc1cccc(C(=O)C2CCCN(Cc3ccon3)C2)c1 (centres unmarked),-3.37
20,CSc1nc2c(c(=O)[nH]1)C(c1ccccc1Cl)CC(=O)N2 (centres unmarked),12.8
21,CCC1CCCCN1CC(=O)c1ccc(OC(F)F)cc1 (centres unmarked),-77.7
22,Cc1cc(C)cc(NC(=O)Cn2nnc(C(=O)NCc3ccco3)c2N)c1,6.01
23,COc1ccccc1CCN1CCCC(CN(C)Cc2ccc(OCCO)cc2)C1 (centres unmarked),-40.8

row,Structure (SMILES),"hERG current change (%, negative = inhibition) at 10uM [%]"
1,Cc1ccc(Sc2cc(C(=O)NCCN(C)C)c3ccccc3n2)cc1,-93.9
2,CCOc1ccc(C2=Nn3c(nnc3-c3ccc(OC)cc3)SC2)cc1,-16
3,CCOC(=O)C1CCCCN1Cc1ccc(C(F)(F)F)cc1 (centres unmarked),7.75
4,O=C(CSc1nnc(-c2ccccn2)n1Cc1ccco1)c1ccccc1,-42.5
5,CCOC(=O)c1sc(NC(=O)c2cc(S(=O)(=O)N3CCOCC3)ccc2C)nc1C,-60.9
6,COc1ccc(OC)c(Nc2c3ccccc3nc3ccccc23)c1,-11
7,COc1ccc(C2(O)CCN(CCCCOc3ccccc3)CC2)cc1,-70.6
8,CCN(CCNC(=O)C1CCN(S(=O)(=O)c2c(C)noc2C)CC1)c1ccccc1,-1.06
9,O=C(Nc1ccc(S(=O)(=O)N2CCCCC2)cc1)c1ccccc1Cl,-73.1
10,COc1ccc(CCNC(=O)CSCc2ccc([N+](=O)[O-])cc2)cc1OC,-37.5
11,Cc1ccccc1NC(=O)/C(=C\c1cccs1)NC(=O)c1ccco1,-7.17
12,CN(C)C(CNc1ccc(S(C)(=O)=O)cc1[N+](=O)[O-])c1ccccc1 (centres unmarked),-12.6
13,O=C(/C=C/c1ccccc1)Nc1sc2c(c1C(=O)O)CCC2,5.92
14,COCCn1c(-c2ccc(Cl)cc2Cl)nc2c(c(=O)c3ccccc3n2C)c1=O,-8.66
15,CN(C)S(=O)(=O)c1cc(NC(=O)CSc2cccc[n+]2[O-])ccc1Cl,9.64
16,COc1ccc(S(=O)(=O)N2CCc3ccccc32)cc1C(=O)N1CCOCC1,-0.239
17,Cc1ccnc2nc(C(=O)OCCOc3ccc(Cl)cc3)nn12,-56.2
18,O=C(NCCCN1CCCCC1)C1(S(=O)(=O)c2ccc(Cl)cc2)CC1,-32.3
19,COc1ccccc1N1CCN(Cc2nc(N)nc(Nc3ccc(C)c(Cl)c3)n2)CC1,-75.5
20,COc1cc(CNC(=O)CCn2nc(C)c3c(C)n(-c4ccccc4)nc3c2=O)cc(OC)c1OC,12
21,Cc1c(C)c2ccc(OC(C)C(=O)NCCCn3ccnc3)c(C)c2oc1=O (centres unmarked),-6.05
22,CCn1cc(C(=O)NCCCN2CCC(C)CC2)c(=O)c2cc(S(=O)(=O)N3CCCC3)ccc21,-7.61
23,O=C(NC1CC(=O)N(c2ccccc2)C1)C(=O)c1c[nH]c2ccccc12 (centres unmarked),-11.1

row,Structure (SMILES),"hERG current change (%, negative = inhibition) at 10uM [%]"
1,CC(C)Cc1nnc(NC(=O)CCC(=O)N2CC(C)CC(C)C2)s1 (centres unmarked),-50.8
2,O=C(C1=C[C@@H](c2csc3ccccc23)C[C@@H](OCCCCO)O1)N1CCN(Cc2ccc3c(c2)OCO3)CC1,-11
3,CSc1nnc2c(n1)OC=Nc1ccc(Br)cc1-2,-11.7
4,O=C1c2ccccc2C(=O)N1CN(C(=O)COc1ccc(Cl)cc1Cl)c1cccc(F)c1,1.4
5,C=CCOc1ccccc1CN1CCN(CCc2ccccc2)C(CCO)C1 (centres unmarked),-59.4
6,Cc1c(C)c2cc(Cl)c(O)c(CN3CCCC(C)C3)c2oc1=O (centres unmarked),8.5
7,CN1CCN(c2ccc(S(=O)(=O)N3CCCCC3)cc2NC(=O)c2ccc(F)cc2F)CC1,-68.4
8,Cc1cc(S(=O)(=O)N2CCN=C2c2ccccc2)ccc1F,7.23
9,CN(C)c1ccc(/C=C/c2cc[n+](C)cc2)cc1.[I-],2.73
10,CC(=O)Nc1ccc(N2C(=O)c3ccc(C(=O)Nc4nnc(SCc5ccc(F)cc5)s4)cc3C2=O)cc1,13.4
11,CCOC(=O)CNC(=O)CSc1nnc(-c2ccc(OC)cc2)n1CC,10.5
12,CC(C)(C)c1csc(NC(=O)c2ccc3nccnc3c2)n1,-57.2
13,CC1(C)Cc2nc3oc4c(=O)n(CC(=O)Nc5ccccc5)cnc4c3cc2CO1,5.24
14,COc1ccc(-c2nc3ccccc3n2Cc2ccc(C)cc2)cc1,-6.29
15,COc1ccc(N2CCN(C(=O)C3CCN(S(=O)(=O)c4c(C)noc4/C=C/N(C)C)CC3)CC2)cc1,-53.8
16,CCOc1ccccc1-c1nnc(SCC(=O)NC2CC3CCC2C3)n1CC (centres unmarked),-3.89
17,Brc1ccc(OCCOCCN2CCOCC2)cc1,-9
18,O=C(c1ccc([N+](=O)[O-])cc1)N(Cc1cccs1)C1CCS(=O)(=O)C1 (centres unmarked),-50
19,O=C(c1cc(COc2ccc3ncccc3c2)on1)N1CCC[C@H]1CO,4.88
20,Cc1ccccc1NC(=S)N1CCN(Cc2ccc3c(c2)OCO3)CC1,-10.3
21,CCOC(=O)C1CCN(C2CCN(C(=O)c3oc4c(C)c(C)ccc4c3C)CC2)CC1,-69.3
22,O=C1CCCN1CCCNS(=O)(=O)c1cccc(F)c1,25.9
23,COc1ccc(C(CNC(=O)COc2c(C)cc(C)cc2C)N2CCOCC2)cc1 (centres unmarked),-12.1

row,Structure (SMILES),"hERG current change (%, negative = inhibition) at 10uM [%]"
1,COc1ccc(/C=C/C(=O)NCCCN2CCCCCC2)cc1,-58.3
2,Cc1ccc(S(=O)(=O)N2CCN(C(=O)c3cc(S(=O)(=O)N(C)C)ccc3N3CCCC3)CC2)cc1,-11.1
3,S=C(NC1CCCCC1)N1CCn2cccc2C1c1cccnc1 (centres unmarked),-8.63
4,Cc1ccc(CN2CCNC(=O)C2CC(=O)NCC(F)(F)F)o1 (centres unmarked),14.1
5,CCOC(=O)C1CCN(C(=O)C2CCC(=O)N(CC3CCCCC3)C2)CC1 (centres unmarked),0.313
6,COc1ccc(Cn2c(C)nc3ccc([N+](=O)[O-])cc3c2=O)cc1,-20
7,Cn1ncc([N+](=O)[O-])c1C(=O)Nc1ccn(Cc2ccccc2F)n1,-9.33
8,CN=c1sc2ccccc2n1CC(O)COCc1ccco1 (centres unmarked),-65.4
9,O=C(O)c1ccc(N2C(=O)CC(N3CCC(c4nc5ccccc5[nH]4)CC3)C2=O)cc1 (centres unmarked),4.95
10,Cc1ccc(SC(C)c2nc(-c3cccnc3)no2)cc1 (centres unmarked),-30.5
11,CNC(=O)C(C)N1c2cccc3cccc(c23)S1(=O)=O (centres unmarked),22.3
12,Cc1ccc(CNC(=O)Nc2ccccc2)n1C,12.3
13,NC(=O)C1CCN(Cc2cccc(OCc3ccccc3)c2)CC1.O=C(O)C(=O)O,-12
14,CC1(c2ccccc2)NC(=O)N(CC(=O)Nc2ccccc2C(=O)N2CCCCC2)C1=O (centres unmarked),19.7
15,CCOCCCNC(=O)c1ccc(OC)c(OC2CCN(C(C)C)CC2)c1,10.7
16,C#CCSc1nnnn1-c1cccc(Cl)c1,-9.19
17,Cc1ccc(NC(=O)Cc2noc3ccccc23)c(C)c1,11.2
18,Nc1nnnn1/N=C/c1ccccc1OCc1ccccc1,19
19,CCN1CCN(C(C)CCc2ccccc2)CC1 (centres unmarked),-17.7
20,O=C(CN1CCC(n2nnc3cc(F)ccc32)CC1)NCCc1ccccc1,-41.5
